# Results reported in ChEMBL document CHEMBL4513216, “Probing the Open Global Health Chemical Diversity Library for Multistage-Active Starting Points for Next-Generation Antimalarials” (ACS Infect Dis, 2020).
# Screen size: about 65,000 compounds; about 2,100 (3.2%) showed an effect of 50% or more. The median lay at about -52%. The entries come from a sample that favours strong results as a whole.
# Test system: Plasmodium falciparum
# Assay: Screen against P. falciparum Asexual Blood Stage (ABS), at 5uM
# Type: functional, Dd2
# Settings: tested at 5 uM
row,Compound,INHIBITION [%]
1,CN(C)c1cc(C(=O)N2CCCC2)ccn1,55.6
2,CC1=C[C@@H](CC#N)[C@H](C(C)C)C[C@H]1CC(=O)N1CCN(CCO)CC1,40
3,Cc1cc(CN2C[C@@H](C)[C@@]3(CCN(C)C3=O)C2)oc1C,-1.06
4,Cc1cccc(C2(CNC(=O)C(C)S(C)(=O)=O)CCCC2)c1 (stereo not given),-66
5,CCc1ccc2nc(C)cc(C(=O)N[C@@H]3CNC[C@H]3O)c2c1,-22
6,CCc1[nH]c2c(CNC(=O)C3CCCN(C)C3)cc(C)cc2c1C (stereo not given),0.72
7,Cc1nc(CN2CCCC(NCCOc3ccccc3)C2)no1 (stereo not given),-55.9
8,CCCS(=O)(=O)NCc1nc(C)cc(N2CCCC2)n1,-76.8
9,Cc1cc(NC(=O)CN2CCCC2Cn2nc(C)nc2C)n(C)n1 (stereo not given),-142
10,COC(=O)C(c1cc(F)ccc1F)N(C)C(=O)c1cnc(C)cn1 (stereo not given),-85.1
11,CCCC1CCCN(Cc2csc(-c3cnn(C)c3)n2)CC1 (stereo not given),54.1
12,Cc1cc(C(=O)N[C@H]2CN(CCO)C[C@@H]2C2CC2)sc1C,60.8
13,OC1(CNCc2ccc(F)c(C(F)(F)F)c2)CCSCC1,56.4
14,CCN(Cc1nc(COC)no1)C(=O)CCn1c(C)cc2ccccc21,10
15,COc1ccccc1C1(CNc2snc(Cl)c2C#N)CCOCC1,27
16,Nc1cc(-c2c[nH]nc2C2CCN(C(=O)C3CCCC3)C2)ccn1 (stereo not given),-27.3
17,c1ccc(N2CCOC3(CCCN(c4ncccn4)C3)C2)nc1 (stereo not given),-101
18,CCc1nc(C)cn1C(=O)Nc1ccc(F)cc1,-11.7
19,Cc1cccc(C(C)C)c1NC(=O)CN(C)C(C)c1nccs1 (stereo not given),10.7
20,O=C(c1cc(Cl)ccc1OC1CCN(C2CCCC2)CC1)N1CCCO1,53.5
21,COCCN1CCN(Cc2c(C)noc2C)Cc2cccnc21,-19.1
22,Cc1ccccc1C(C)N(C)Cc1nc2c(cnn2C)c(=O)[nH]1 (stereo not given),-198
23,Cn1ccc(C(=O)NC2CCC23CCN(Cc2ccc(F)cc2)CC3)c1 (stereo not given),39.9
24,Cc1ccc(CN2CCN(C3CSCCSC3)CC2CCO)o1 (stereo not given),-73.5
25,CN(C)CCN1CCCC12CCN(C(=O)c1ccoc1)CC2,-39
26,COc1cccc([C@H]2CN(CCCS(=O)(=O)N(C)C)C[C@@H]2N)c1,-56.8
27,Cc1ncccc1CNCC1CCN(CC(O)c2ccccc2)CC1 (stereo not given),31.4
28,CN(C)C(=O)CN1CCC2(CC1)COc1ccccc1S(=O)(=O)N(C)C2,-44.5

row,Compound,INHIBITION [%]
1,CN(Cc1ccccc1)CC(O)Cn1cnc2ccsc2c1=O (stereo not given),19
2,Cc1nc(-c2cc(F)c3c(c2)CC(CN)O3)c[nH]1 (stereo not given),53.7
3,O=C(NC1CCCN(CCCc2ccccc2)C1)C1=CCCCC1 (stereo not given),2.46
4,COC(=O)c1cccn1C1CCN(Cc2cnc3ccccn23)CC1,-55.1
5,COc1cccnc1-c1ccc(F)c2c1OC(CN)C2 (stereo not given),59.3
6,Cc1cc(C)c(N(CC(O)CNCc2ccco2)S(C)(=O)=O)c(C)c1 (stereo not given),60.7
7,Cc1cc(C)n(CC2CCCCN2CC(=O)Nc2c(C)n[nH]c2C)n1 (stereo not given),-116
8,CC(c1nc(-c2ccccc2)no1)N1CCc2c(ncn2C2CC2)C1 (stereo not given),-19.5
9,CC(C)Oc1ccccc1OCCN1C(=O)CCNC1=O,-16.4
10,Cn1ccnc1-c1nc2cc(S(=O)(=O)N3CCCC3)ccc2n1C,-13.2
11,O=C(C1CC1)N1CC2(CCNCC2)c2cc(F)ccc21,13.7
12,COC[C@]1(O)CCN(c2cc(C3CC3)ncn2)CC1(C)C,-106
13,Cc1cccc(CN2C[C@@H]3OCCN(c4ccnc(N(C)C)n4)[C@@H]3C2)c1,52.5
14,COCCN1CCC(NC(=O)Nc2cccc(F)c2)C1 (stereo not given),-54.6
15,CCc1ccc(CN(C)C(=O)C(c2ccccc2F)N(C)C)nc1 (stereo not given),-0.644
16,O=C(N[C@@H]1CCNC[C@H]1O)c1ccccc1OC(F)(F)C(F)F,-173
17,Cc1ccsc1[C@@H]1CCN(C(=O)Cc2ccc(O)cc2)C[C@H]1O,11.1
18,O=C(C1CCOCC1)N1CCC(OCc2cccnc2)CC1,-110
19,CN(C)c1cc2c(nn1)CCN(C(=O)c1ccc(-n3cccn3)nc1)C2,-129
20,Cc1cccc(N2CC3(CCN(Cc4nccn4C)C3)CC2=O)c1 (stereo not given),-54.9
21,Cc1ncc(CN(C)Cc2nc3cc(Cl)ccc3n2C)s1,-54.3
22,CNC(=O)CN1CCOCC12CCN(C(=O)c1ccc(C)cc1)CC2,-78
23,CSc1ccc(-c2noc(CN(CC(C)C)CC(C)C)n2)cc1,-63.5
24,COC(=O)CN1CCN(c2nc3c(s2)c(C)nn3C)C(C)C1=O (stereo not given),-88
25,Cc1cnn(CC2CCCN2Cc2nccn2C)c1 (stereo not given),-72.8
26,O=C(c1cccc(-n2cccn2)c1)N1CCCOC(CN2CCCC2)C1 (stereo not given),53.4
27,CCc1c(C)nc2ccccc2c1N1CCC(C(=O)NC)CC1,52.7
